Bioassay records as filed in PubChem.
Pf Dd2 inh – blocks in vitro growth of P. falciparum Dd2; P. falciparum Dd2 growth, SYBR Green, 72 h; Potency, µM (series often up to 28.9 µM), most hits filed as inhibitors; 4.3% of 120,000 active; active means well fitted inhibition curve with a large enough effect; further: nearly all actives have a fitted effect of over 65% in size
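Infected erythrocytes (Dd2, 0.3% parasitemia, 2.5% hematocrit final) are added to compound in RPMI-1640/Albumax II medium, grown 72 h at 37C in low oxygen, then lysed with saponin/Triton-X containing SYBR Green and read by fluorescence.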
Large screens that a line does not name were inactive. Shown is part of a subset that was picked to be rich in hits.

CCOCCCn1c(=N)c(S(=O)(=O)c2ccc(C)cc2)cc2c(=O)n3cccc(C)c3nc21	none
O=C(Nc1ccc(F)cc1)Nc1csc2c1CCCC2	Pf Dd2 inh 10µM
Cc1cn2nc(C(=O)NC3CCCC3)cc2c(N2CCCC2)n1	none
OCC1(CCCc2ccccc2)CCN(Cc2cccn2-c2nccs2)CC1	Pf Dd2 inh 10µM
COCCN(Cc1cnn(-c2ccccc2C)c1)CC1CC1	Pf Dd2 inh 7.1µM
O=C1NCc2ccccc2CC12CCN(Cc1cccc(Br)c1)C2 (stereo not drawn)	none
Clc1ccccc1Nc1cnc2ccc(N3CCOCC3)nn12	none
O=C(c1ccc(C(F)(F)F)cc1)N1CCC2(CC1)C(=O)Nc1ccccc12	none
COc1cccc(-c2cc3c(=O)n(CCNC(=O)c4ccccc4F)ccn3n2)c1	Pf Dd2 inh 12.6µM
CC(=O)N1Cc2ccccc2CC2(CCCN2Cc2ccccc2)C1 (stereo not drawn)	none
O=C(c1cccc(F)c1)N1CCN(C(=O)c2nnn3c2COC(c2ccc(Cl)cc2)C3)CC1 (stereo not drawn)	none
O=C1NCCN(Cc2ccoc2)C1CC(=O)N(CCO)Cc1ccccc1F (stereo not drawn)	none
COc1ccc(-c2nnc3n2CCN([S+](=O)([O-])c2ccccc2)C3)cc1	none
CC(=O)Nc1cccc(-c2ccc(COc3ccc4c(cnn4CCC(=O)O)c3)cc2)c1	none
COc1ccc(/C=C(/C#N)c2nc(-c3ccc(-c4ccccc4)cc3)cs2)cc1OC	none
Cc1cc(C[C@@H]2COC[C@@H]2NC(=O)c2ccc(N3CC(=O)NC3=O)cc2)on1	none
O=C1CN=C(c2ccccc2)c2cc(Cl)ccc2N1Cc1ccc(Cl)cc1	Pf Dd2 inh 8.9µM
O=C(COc1ccc(F)cc1)N1CCN2CCS(=O)(=O)N(C3CC3)C(=O)C2C1 (stereo not drawn)	none
Cc1ccc(NC(=O)C2CCCN(c3nnc(C)c4c(C)n(-c5ccccc5)nc34)C2)cc1Cl (stereo not drawn)	none
Cc1noc(C)c1-c1cc(-c2ccccc2F)cn2cncc12	Pf Dd2 inh 7.1µM
Cc1cc(C)c(NC(=O)Cn2c(=O)n(CCCCC(=O)NCc3ccccc3Cl)c(=O)c3ccccc32)c(C)c1	none
CN(Cc1ccc(F)cc1)c1ccc2ncc(Nc3ccc4c(c3)OCCO4)n2n1	Pf Dd2 inh 5.62µM
Cc1ccc(CNC(=O)N(C)CC2CCOC2)cc1 (stereo not drawn)	none
Cc1ccccc1OCC(=O)Nc1ccc(-c2nc3ccccc3o2)cc1	none
CCSc1nnc(NC(=O)c2cc(=O)c3cc(C)ccc3o2)s1	none
O=C(O)C1CC2(CCN(C(=O)CN3CCCC3=O)CC2)CN1 (stereo not drawn)	none
COCCN(Cc1ccc(C)cc1)Cc1ccc(C#N)cc1	none
COCCN1C(=O)c2[nH]nc(-c3c(C)cc(C)cc3O)c2C1c1cccc(O)c1 (stereo not drawn)	none
Clc1ccccc1C1(c2ccnc(NCc3ccncc3)n2)CCNCC1	none
CN(C(=O)C(C)(C)C)C1CCc2ccccc21 (stereo not drawn)	none
Cc1cc(C)cc(NC(=O)CSCc2cc(=O)c3ccc(C)c(C)c3[nH]2)c1	none
COc1ccc(C(=O)N2C[C@@H](CO)[C@H](c3ccccn3)C2)cn1	none
COc1cc2c(cc1Oc1ccccc1)NC(=O)C21CCN(Cc2ccccc2)CC1	none
Cc1ccc2c(=O)cc(C(=O)Nc3c(C)cccc3C)oc2c1	none
COc1cccc(CCC(=O)N2CCC3(CC2)N=C(c2ccc(C)cc2)NO3)c1	none
CCCn1c(C)cnc1CCNC(=O)CC1CCN(C(C)=O)CC1	none
CCCCN1C(=O)[C@@H]2C[C@@H](O)CN2C2(CN(C3CCOCC3)C2)C1=O	none
COc1cccc(CN2C(=O)OC3(CCN(C(=O)C4CCC4)CC3)C2(C)c2cccnc2)c1 (stereo not drawn)	none
Cc1noc([C@@H]2CN(Cc3cccc(F)c3)C[C@H]2CO)n1	none
CCC(=O)N1CCC2(CC1)CC(N1CCCC1)CCO2 (stereo not drawn)	none
Cc1nc(-c2ccccc2)cc([C@H]2CN3CC[C@H]2C[C@@H]3CNC(=O)CCCC(=O)O)n1	none
CCC(C)Cc1nccc(C2(c3ccccc3Cl)CCNCC2)n1 (stereo not drawn)	Pf Dd2 inh 4.5µM
Cc1noc(C)c1-c1cc(-c2ccc(CO)cc2)cn2cncc12	none
COc1ccccc1N1CCN(C(=O)[C@H]2O[C@H](CCN3CCN(c4ccccc4)CC3)CC[C@@H]2O)CC1	none
Cc1ccc(CN(Cc2ccco2)C(=O)c2ccc(OCC(C)C)cc2)cc1	none
CN(C)c1cc(N2CCCC(NC(=O)Cc3ccccc3)C2)ncn1 (stereo not drawn)	none
COc1c(Cl)cc(C(=O)Nc2cc(-c3nc4ccccc4[nH]3)ccc2C)cc1Cl	none
Cc1oc(-c2ccccc2Cl)nc1CN1C(=O)CN=C(c2ccccc2)c2cc(Cl)ccc21	none
COc1cccc(CNC(=O)C2CCN(S(=O)(=O)c3c(C)noc3/C=C/c3cccs3)CC2)c1	Pf Dd2 inh 6.3µM
CC(NC(=O)c1n[nH]c2ccccc12)C(=O)N1CCN(c2ccccn2)CC1 (stereo not drawn)	none
Cc1cn2nc(C(=O)NCC(C)C)cc2c(N2CCCC2)n1	none
CCCN1C(=O)CCc2cc(NC(=O)c3ccn(CC)n3)ccc21	none
Cc1noc(C)c1-c1cc(-c2cccc(O)c2)cn2cncc12	Pf Dd2 inh 11µM
CN1C(=O)Cc2cc(S(=O)(=O)CCC(=O)Nc3cccc(C(F)(F)F)c3)ccc21	none
O=C(c1ccccc1Cl)n1nc(-c2ccco2)nc1NCc1cccs1	none
O=C1Nc2ccccc2CC12CCN2Cc1ccc(C(F)(F)F)cc1 (stereo not drawn)	none
Cc1ccccc1C(=O)Nc1cccc(NC(=O)c2ccc(C(C)(C)C)cc2)c1	Pf Dd2 inh 13µM
COc1cccc(-c2cc3c(=O)n(CCNC(=O)c4ccc(Cl)cc4)ccn3n2)c1	none
CCN(CC)c1cc2c(cc1F)c(=O)c(S(=O)(=O)c1ccccc1)cn2C	none
CCn1cc(C(=O)N2C[C@@H](CO)[C@H](c3ccncc3)C2)cn1	none
CCNC(=O)CCc1c(C)nn(-c2ccccc2C)c1Oc1ccccc1F	none
COc1cccc(NC(=O)Cn2nnc(C(=O)NCc3ccc4c(c3)OCO4)c2N)c1	none
COc1ccc2[nH]c3c(c2c1)CCNC31CCN(C(=O)c2nccn2C)CC1	none
Cc1ccc(CN2CCc3nc(N4CCN(c5ccccc5F)CC4)ncc3C2)cc1C	none
COc1ccc(-c2cc(-c3cnc4[nH]ccc4c3)cn3cncc23)cc1	Pf Dd2 inh 6.3µM
COc1ccc(CC(=O)N2Cc3ccccc3CC23CCCN(C(=O)CCCN)C3)cc1 (stereo not drawn)	none
CCNC(=O)N(C1CC1)C1CCOC2(CCN(C(=O)c3cnc(C)cn3)CC2)C1 (stereo not drawn)	none
CNC(=O)c1cnn2c1CN(C(=O)c1ccccc1)CC2	none
